Measurements as given in PubChem BioAssay (NCATS).
Results filed as inconclusive are left out. Active and inactive are the calls of the source. Unless noted, calls follow the shape of the dose curve; as a rule, active = well fitted curve in the direction sought with a large enough effect; inconclusive = small, poorly fitted or top-dose-only effect, or another doubt; inactive = no such curve, though single readings can be large; an effect the other way counts as inactive or inconclusive.

Tests used:
[1] = AP1 Signaling Pathway (AID 357; active = well fitted curve in either direction with a large enough effect, not every such curve was filed as active;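 also: ME-180 reporter cells stimulated with EGF at its EC50 level; % is scaled to controls: 0 for no effect and ±100 for the full control effect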)
How it was run: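 Cells are seeded overnight, exposed to compound titrations and an EC50 level of EGF for 5 hours at 37 °C, then loaded with CCF4 dye for 2.5 hours. Beta-lactamase activity under the AP-1 element is read as a blue/green ratio.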

[2] = Stat Signaling Pathway (AID 446; active = well fitted curve in either direction with a large enough effect, not every such curve was filed as active;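 also: ME-180 cervical cancer cells given 40 pM IL-6 alongside compound; SIE-controlled beta-lactamase reporter measured as 460/530 nm FRET emission ratio; % is scaled to controls: 0 for no effect and ±100 for the full control effect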)
How it was run: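 ME-180 SIE-bla cells; overnight plating; cpd + IL-6 40 pM, 5 h, 37 C; LiveBLAzer 2.5 h RT; 460/530 nm emission ratio. Normalized to 300 pM IL-6 and 125 nM JAK inhibitor controls.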

[3] = target: Muscarinic acetylcholine receptor M1 (Rattus norvegicus) (UniProt P08482); experiment: qHTS Assay for Antagonists of Acetylcholine Muscarinic M1 Receptor: Kinetic Measurement of Intracellular Calcium Response (AID 943); also: nearly all actives have a fitted effect of over 75% in size; also: potency is read from the fitted curve at half-maximal effect;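 as to activity change, negative = inhibition: Fluo-4 calcium signal as peak divided by basal fluorescence over 4 min; series mostly up to about 35 µM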
Sequence of Muscarinic acetylcholine receptor M1 (Rattus norvegicus) (P08482 whole entry, looked up): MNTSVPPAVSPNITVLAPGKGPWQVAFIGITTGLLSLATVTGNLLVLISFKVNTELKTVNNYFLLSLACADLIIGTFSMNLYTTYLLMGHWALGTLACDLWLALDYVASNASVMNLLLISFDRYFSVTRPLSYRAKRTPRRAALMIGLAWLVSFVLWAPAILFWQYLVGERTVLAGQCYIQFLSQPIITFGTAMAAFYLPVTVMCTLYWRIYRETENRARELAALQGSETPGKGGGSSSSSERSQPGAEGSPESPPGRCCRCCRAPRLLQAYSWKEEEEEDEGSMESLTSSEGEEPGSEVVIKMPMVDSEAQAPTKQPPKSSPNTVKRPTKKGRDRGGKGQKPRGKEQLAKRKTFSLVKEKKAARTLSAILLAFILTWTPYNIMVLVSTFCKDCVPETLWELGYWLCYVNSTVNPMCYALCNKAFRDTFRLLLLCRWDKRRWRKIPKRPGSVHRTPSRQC
How it was run: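 CHO cells stably expressing rat M1 were loaded with no-wash Fluo-4 dye for 1 h at 37C, pre-incubated 10 min with compound, then challenged with EC80 carbachol (100 nM final); kinetic calcium read 4 min, peak/basal ratio.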

[4] = target: Muscarinic acetylcholine receptor M1 (Rattus norvegicus) (UniProt P08482); experiment: qHTS Assay for Antagonists of Acetylcholine Muscarinic M1 Receptor: Measurement of IP-One Response (AID 944); also: nearly all actives have a fitted effect of over 75% in size; also: potency is read from the fitted curve at half-maximal effect
How it was run: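 CHO cells expressing rat M1 receptor, recovered overnight, were pre-incubated 10 min with compound, then stimulated 30 min with carbachol at EC80 (200 nM) in LiCl-containing buffer, pH 7.4. IP1 accumulation was read by HTRF (620/665 nm).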

[5] = target: Alpha-galactosidase (Coffea arabica) (UniProt Q42656); experiment: Counterscreen for Glucocerebrosidase Inhibitors: qHTS Assay for Coffee Bean alpha-Galactosidase at pH 5.9 (AID 998);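 also: plate controls were uninhibited enzyme for no effect and no-enzyme basal signal for full effect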
Sequence of Alpha-galactosidase (Coffea arabica) (Q42656 whole entry, looked up): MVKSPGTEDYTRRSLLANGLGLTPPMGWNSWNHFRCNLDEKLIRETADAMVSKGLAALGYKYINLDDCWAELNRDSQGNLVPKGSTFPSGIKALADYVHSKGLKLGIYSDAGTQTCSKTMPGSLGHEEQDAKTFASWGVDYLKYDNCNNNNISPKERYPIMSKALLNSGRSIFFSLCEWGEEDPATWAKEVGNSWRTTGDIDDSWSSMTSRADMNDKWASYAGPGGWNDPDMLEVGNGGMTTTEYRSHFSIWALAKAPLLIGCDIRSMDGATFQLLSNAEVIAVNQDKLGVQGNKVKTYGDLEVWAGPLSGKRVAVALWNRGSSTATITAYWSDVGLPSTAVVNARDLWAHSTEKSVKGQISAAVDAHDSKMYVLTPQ
How it was run: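 Compounds were titrated from 0.7 nM to 77 uM against green coffee bean alpha-galactosidase (2 nM) using 80 uM fluorogenic 4-methylumbelliferyl substrate. After 20 min at room temperature, reactions were stopped at pH 10 and read by fluorescence.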

[6] = qHTS Assay for Identification of Small Molecule Agonists for Thrombopoietin (TPO) Signaling Pathway (AID 917); also: % is scaled to controls: 0 for no effect and ±100 for the full control effect
How it was run: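 Murine Ba/F3 cells expressing human TPO receptor and GPIIb-promoter luciferase, IL-3-starved overnight, given compound plus TPO at 26 pM (EC50). After 24 h at 37 C, 5% CO2, luminescence read.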

[7] = qHTS Assay for Identification of Small Molecule Agonists for Hypoxia Response Element Signaling Pathway (AID 914; active = well fitted activation curve with a large enough effect in the signal ratio, with a control signal flat, not every such curve was filed as active; the % refers to the signal ratio; also: % of control where 0% means no effect); settings: ME-180 (cervical carcinoma) HRE-bla reporter, beta-lactamase ratio, CoCl2, 17 h; activation: stronger effect = higher value
How it was run: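 Cells were plated overnight, pin-dosed with compound in a titration series, co-stimulated with EC50 CoCl2 and incubated 17 hours at 37 degrees Celsius. CCF4 substrate was then loaded, and AC50 values came from the 460nm/530nm ratio.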

[8] = qHTS Assay for Identification of Small Molecule Antagonists for NFkB Signaling Pathway (AID 895; active = well fitted inhibition curve with a large enough effect in the signal ratio, with a control signal flat, not every such curve was filed as active; the % refers to the signal ratio; also: % is scaled to controls: 0 for no effect and ±100 for the full control effect)
How it was run: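 Beta-lactamase reporter read-out (460 and 530 nm emission ratio, 405 nm excitation, 2 hrs substrate loading RT) after 5 hr stimulation with 10 pM TNF alpha in compound-treated NFkB-bla ME-180 cells in low-serum medium.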

[9] = target: DNA repair nuclease/redox regulator APEX1 (Homo sapiens) (UniProt P27695); experiment: qHTS Validation Assay for Inhibitors of the Human Apurinic/apyrimidinic Endonuclease 1 (APE1) (AID 1705)
Sequence of DNA repair nuclease/redox regulator APEX1 (Homo sapiens) (P27695 whole entry, looked up): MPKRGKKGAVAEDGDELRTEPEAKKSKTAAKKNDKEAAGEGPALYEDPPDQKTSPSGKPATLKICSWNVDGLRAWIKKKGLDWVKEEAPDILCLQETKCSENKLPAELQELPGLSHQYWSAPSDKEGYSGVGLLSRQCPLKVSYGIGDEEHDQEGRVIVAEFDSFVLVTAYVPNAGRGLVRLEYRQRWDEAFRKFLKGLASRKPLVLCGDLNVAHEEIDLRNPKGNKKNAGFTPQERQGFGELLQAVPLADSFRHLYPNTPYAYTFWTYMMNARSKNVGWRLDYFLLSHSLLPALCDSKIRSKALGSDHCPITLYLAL
How it was run: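 Fluorogenic double-stranded THF abasic-site substrate (5'-TAMRA/3'-BHQ-2), 50 nM final. Enzyme preincubated with compound 15 min at room temperature, then substrate added. Kinetic fluorescence (ex 525/em 598 nm) read three times at 60 s intervals; activity taken as third-minus-first read difference.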

[10] = Counterscreen for APE1 Inhibitors: Fluorescent Dye Displacement Validation Assay (AID 1707);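 also: plate controls were ThO with dsDNA and no compound for no effect and ThO without dsDNA for full effect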
How it was run: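 Thiazole Orange displacement from dsDNA: 250 nM ThO with 50 nM TAMRA-labelled abasic-site (tetrahydrofuran) duplex in 50 mM Tris-HCl pH7.5, 50mM NaCl, 2 mM MgCl2, 0.01% Tween-20. Loss of endpoint fluorescence (ex 480 nm, em 540 nm) flags DNA binders.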

[11] = qHTS for differential inhibitors of proliferation of Plasmodium falciparum line Dd2 (AID 1882); settings: Potency: Plasmodium falciparum Dd2 proliferation inhibition;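 also: series mostly up to about 29 µM; compound exposure of 72 h on infected erythrocytes; plate controls were DMSO vehicle for no effect and 0.29 µM artemisinin for full effect; nearly all actives have a fitted effect of over 65% in size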
How it was run: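 SYBR Green I DNA fluorescence read-out, ex 485/em 535 nm. Signals were normalized to 0.29 uM artemisinin and DMSO wells, then corrected using vehicle-only plates flanking each stack. Parasite growth ran 72 h in erythrocytes before lysis.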

[12] = target: Ferritin light chain (Equus caballus) (UniProt P02791); experiment: qHTS Validation Assay for Identification of Novel General Anesthetics (AID 2323)
Sequence of Ferritin light chain (Equus caballus) (P02791 2-175 limits assumed): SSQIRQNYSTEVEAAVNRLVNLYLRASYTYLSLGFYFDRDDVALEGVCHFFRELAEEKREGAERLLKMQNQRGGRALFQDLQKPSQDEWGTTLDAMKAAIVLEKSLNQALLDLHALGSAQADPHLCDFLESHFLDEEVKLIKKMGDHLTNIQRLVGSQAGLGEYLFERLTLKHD
How it was run: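 Horse-spleen apoferritin (10 uM) in PBS with 50% saturated 1-aminoanthracene; compounds pin-transferred, 10 min at room temperature. Fluorescence read at 380/535 nm, normalized to free 1-AMA and 1-AMA/apoferritin values; four-parameter Hill fit.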

[13] = target: ATP-dependent DNA helicase Q1 (Homo sapiens) (UniProt P46063); experiment: qHTS Validation Assay for Inhibitors of RecQ-Like Dna Helicase 1 (RECQ1) (AID 2353);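 also: plate controls were DMSO vehicle for no effect and enzyme-free control for full effect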
Sequence of ATP-dependent DNA helicase Q1 (Homo sapiens) (P46063 whole entry, looked up): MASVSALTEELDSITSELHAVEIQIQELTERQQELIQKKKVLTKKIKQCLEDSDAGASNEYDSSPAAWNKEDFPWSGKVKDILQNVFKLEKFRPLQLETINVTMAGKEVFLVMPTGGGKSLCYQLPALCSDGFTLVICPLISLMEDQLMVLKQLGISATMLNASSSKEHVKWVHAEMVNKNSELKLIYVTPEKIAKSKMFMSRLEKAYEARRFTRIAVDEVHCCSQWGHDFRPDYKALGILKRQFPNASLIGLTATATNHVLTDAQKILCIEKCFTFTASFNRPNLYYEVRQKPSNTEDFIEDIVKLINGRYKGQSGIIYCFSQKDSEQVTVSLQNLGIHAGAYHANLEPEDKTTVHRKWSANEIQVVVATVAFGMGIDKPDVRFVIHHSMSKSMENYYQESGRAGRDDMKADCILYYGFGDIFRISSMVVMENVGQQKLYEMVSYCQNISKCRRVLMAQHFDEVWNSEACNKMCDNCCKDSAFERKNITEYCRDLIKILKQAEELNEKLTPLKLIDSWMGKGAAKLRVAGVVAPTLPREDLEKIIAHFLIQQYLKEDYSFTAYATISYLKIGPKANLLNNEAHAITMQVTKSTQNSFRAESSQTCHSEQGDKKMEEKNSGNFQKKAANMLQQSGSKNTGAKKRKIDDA
How it was run: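 50 nM RECQ1T1 preincubated 15 min with compound in Tris pH 8.0 buffer with MgCl2, DTT, Tween-20 and 2.5 ug/ml poly(dI-dC); started with 200 nM TAMRA/BHQ-2 forked duplex and 2 mM ATP. Unwinding read as fluorescence (525/598 nm), two reads 2 h apart.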

[14] = Validation screen for small molecules that induce DNA re-replication in MCF 10A normal breast cells (AID 463097); also: 0% is about no effect; nearly all actives have a fitted effect of over 60% in size
How it was run: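 MCF 10A cells exposed to compound 48 hr at 37 C, 5% CO2, then Hoechst-stained 40 min. Laser-scanning imaging of nuclear DNA content (405 nm ex, 500-530 nm em); re-replication scored as rise in nuclei with elevated fluorescence intensity.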

[15] = target: M-phase phosphoprotein 8 (Homo sapiens) (UniProt Q99549); experiment: qHTS Validation Assay for Inhibitors for MPP8 Chromodomain Interactions with Methylated Histone Tails (AID 488949); also: top concentration of the series differs between compounds; % is scaled to controls: 0 for no effect and ±100 for the full control effect; nearly all actives have a fitted effect of over 55% in size
Sequence of M-phase phosphoprotein 8 (Homo sapiens) (Q99549 whole entry, looked up): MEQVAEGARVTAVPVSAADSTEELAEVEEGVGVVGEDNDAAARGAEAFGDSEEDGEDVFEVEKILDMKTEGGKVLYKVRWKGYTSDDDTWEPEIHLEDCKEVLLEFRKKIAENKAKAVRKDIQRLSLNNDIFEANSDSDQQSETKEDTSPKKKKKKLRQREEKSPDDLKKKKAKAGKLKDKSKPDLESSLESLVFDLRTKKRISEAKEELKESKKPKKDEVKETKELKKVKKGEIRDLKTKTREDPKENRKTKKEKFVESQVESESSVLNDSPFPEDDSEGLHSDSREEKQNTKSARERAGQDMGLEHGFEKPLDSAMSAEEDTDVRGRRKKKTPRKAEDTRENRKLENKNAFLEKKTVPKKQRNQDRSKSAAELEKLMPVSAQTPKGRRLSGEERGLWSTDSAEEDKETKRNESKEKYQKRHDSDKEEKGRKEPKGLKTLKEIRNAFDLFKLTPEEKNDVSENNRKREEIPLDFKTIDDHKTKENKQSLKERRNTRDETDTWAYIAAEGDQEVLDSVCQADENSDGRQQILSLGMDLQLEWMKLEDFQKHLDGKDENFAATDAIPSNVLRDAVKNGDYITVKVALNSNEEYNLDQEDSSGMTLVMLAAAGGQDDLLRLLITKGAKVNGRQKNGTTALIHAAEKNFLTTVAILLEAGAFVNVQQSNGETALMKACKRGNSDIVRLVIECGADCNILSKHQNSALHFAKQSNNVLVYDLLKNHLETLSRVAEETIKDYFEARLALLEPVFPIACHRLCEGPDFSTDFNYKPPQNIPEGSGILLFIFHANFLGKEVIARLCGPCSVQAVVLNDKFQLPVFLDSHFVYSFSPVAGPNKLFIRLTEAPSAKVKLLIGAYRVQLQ
How it was run: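 MPP8 (50 nM) was pre-bound to 50 nM biotinylated H3(1-18)K9me3 peptide in PBS pH 7.4 with 0.01% Tween-20. Compounds were then added for 30 min at room temperature, and complex disruption was read by AlphaScreen with streptavidin donor and nickel-chelate acceptor beads.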

[16] = target: Transient receptor potential cation channel subfamily V member 1 (Homo sapiens) (UniProt Q8NER1); experiment: HTS Assay for Compounds that Act as Enhancers of the Vanilloid Receptor 1 (AID 488979); also: 0% is about no effect
Sequence of Transient receptor potential cation channel subfamily V member 1 (Homo sapiens) (Q8NER1 whole entry, looked up): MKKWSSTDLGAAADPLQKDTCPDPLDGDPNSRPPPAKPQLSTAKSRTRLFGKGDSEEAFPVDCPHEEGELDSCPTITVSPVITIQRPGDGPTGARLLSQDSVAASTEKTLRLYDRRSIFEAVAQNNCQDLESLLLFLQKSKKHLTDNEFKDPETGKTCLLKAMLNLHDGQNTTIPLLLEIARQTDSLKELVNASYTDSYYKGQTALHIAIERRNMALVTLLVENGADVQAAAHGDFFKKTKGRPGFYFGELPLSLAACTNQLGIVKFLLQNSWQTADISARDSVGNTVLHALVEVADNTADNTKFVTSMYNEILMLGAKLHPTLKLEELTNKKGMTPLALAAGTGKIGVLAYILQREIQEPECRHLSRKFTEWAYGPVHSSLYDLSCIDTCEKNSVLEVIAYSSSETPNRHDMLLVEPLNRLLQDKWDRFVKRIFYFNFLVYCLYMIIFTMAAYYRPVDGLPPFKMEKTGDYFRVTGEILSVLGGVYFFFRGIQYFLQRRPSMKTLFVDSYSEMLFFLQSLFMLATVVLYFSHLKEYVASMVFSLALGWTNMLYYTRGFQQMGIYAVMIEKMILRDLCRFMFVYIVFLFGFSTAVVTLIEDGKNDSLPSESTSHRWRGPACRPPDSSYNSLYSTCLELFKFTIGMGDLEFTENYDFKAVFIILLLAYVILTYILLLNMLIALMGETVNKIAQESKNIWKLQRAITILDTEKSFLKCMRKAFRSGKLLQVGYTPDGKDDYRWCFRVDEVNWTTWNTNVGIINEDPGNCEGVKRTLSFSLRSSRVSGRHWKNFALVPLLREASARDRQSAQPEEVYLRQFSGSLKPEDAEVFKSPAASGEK
How it was run: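 Calcium influx kinetics via Fluo-8 (480/520 nm) in TRPV1-expressing cells, 2000/well cultured overnight at 35.5C. Compound-alone read 3 min (agonist phase), followed by EC20 capsaicin challenge for 2 min (enhancer phase).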

[17] = target: Thyrotropin receptor (Homo sapiens) (UniProt P16473); experiment: qHTS Assay for Antagonists of the Thyroid Stimulating Hormone Receptor (AID 488980); also: series mostly up to about 58 µM; 0% is about no effect
How it was run: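 TSHR-transfected HEK293 cells (2000/well) in HEPES-buffered HBSS with 70 uM RO 20-1724 were stimulated with 4 nM TSH (EC80, final) in the presence of compound. cAMP was measured by HTRF competition after lysis and 30 min at RT.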

[18] = target: Thyrotropin-releasing hormone receptor (Homo sapiens) (UniProt P34981); experiment: qHTS for Small Molecule Agonists and Allosteric Enhancers of Human TRH Receptor: Validation Screen for Agonists (AID 493127;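 active = calcium activation more than 3 SD above the typical response in the agonist read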;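 also: intracellular calcium rise by fluo-8 fluorescence before TRH EC20 addition; 0% is about no effect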); settings: TRH receptor agonist cell assay; at 2 µM; stronger effect = higher value
Sequence of Thyrotropin-releasing hormone receptor (Homo sapiens) (P34981 whole entry, looked up): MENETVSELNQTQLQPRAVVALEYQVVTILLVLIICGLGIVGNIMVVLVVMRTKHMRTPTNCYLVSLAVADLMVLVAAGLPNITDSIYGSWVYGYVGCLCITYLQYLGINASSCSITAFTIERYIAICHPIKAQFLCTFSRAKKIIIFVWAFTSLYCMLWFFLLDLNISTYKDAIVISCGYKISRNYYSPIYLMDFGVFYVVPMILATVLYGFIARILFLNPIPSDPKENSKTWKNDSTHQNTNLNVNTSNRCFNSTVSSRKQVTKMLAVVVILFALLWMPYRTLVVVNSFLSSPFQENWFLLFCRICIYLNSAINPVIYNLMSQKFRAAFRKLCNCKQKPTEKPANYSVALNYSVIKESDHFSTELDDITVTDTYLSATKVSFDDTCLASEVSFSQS
How it was run: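 TRHR-expressing cells were plated overnight in serum-containing medium, then loaded with fluo-8 calcium dye at room temperature for 30 min–1.5 h. After a 10 s baseline, compound was pin-transferred and calcium fluorescence (ex 480/em 530) read kinetically for agonist response.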

[19] = target: Galactokinase (Homo sapiens) (UniProt P51570); experiment: qHTS Validation Assay for Inhibitors of Human Galactokinase (GALK) (AID 493189); also: 0% is about no effect
Sequence of Galactokinase (Homo sapiens) (P51570 whole entry, looked up): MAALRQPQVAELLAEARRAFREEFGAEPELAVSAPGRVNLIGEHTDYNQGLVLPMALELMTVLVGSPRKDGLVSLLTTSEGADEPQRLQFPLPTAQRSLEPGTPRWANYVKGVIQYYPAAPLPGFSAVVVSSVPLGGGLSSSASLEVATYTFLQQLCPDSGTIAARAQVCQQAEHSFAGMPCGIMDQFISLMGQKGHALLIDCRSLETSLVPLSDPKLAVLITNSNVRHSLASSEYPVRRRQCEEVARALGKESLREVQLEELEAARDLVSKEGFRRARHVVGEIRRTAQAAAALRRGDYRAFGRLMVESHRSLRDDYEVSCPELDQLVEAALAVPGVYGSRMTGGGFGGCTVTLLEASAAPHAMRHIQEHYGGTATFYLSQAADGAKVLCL
How it was run: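 GALK (5 nM) with 35 uM ATP and 100 uM galactose in HEPES pH 8.0 with MgCl2, NaCl, DTT and BSA. Reaction ran 1 h at room temperature. Residual ATP read by Kinase-Glo Plus luminescence.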

[20] = target: Cytochrome P450 2C9 (Homo sapiens) (UniProt P11712); experiment: qHTS Assay for Inhibitors and Substrates of Cytochrome P450 2C9 (AID 883); also: nearly all actives have a fitted effect of over 60% in size; also: potency is read from the fitted curve at half-maximal effect
Sequence of Cytochrome P450 2C9 (Homo sapiens) (P11712 whole entry, looked up): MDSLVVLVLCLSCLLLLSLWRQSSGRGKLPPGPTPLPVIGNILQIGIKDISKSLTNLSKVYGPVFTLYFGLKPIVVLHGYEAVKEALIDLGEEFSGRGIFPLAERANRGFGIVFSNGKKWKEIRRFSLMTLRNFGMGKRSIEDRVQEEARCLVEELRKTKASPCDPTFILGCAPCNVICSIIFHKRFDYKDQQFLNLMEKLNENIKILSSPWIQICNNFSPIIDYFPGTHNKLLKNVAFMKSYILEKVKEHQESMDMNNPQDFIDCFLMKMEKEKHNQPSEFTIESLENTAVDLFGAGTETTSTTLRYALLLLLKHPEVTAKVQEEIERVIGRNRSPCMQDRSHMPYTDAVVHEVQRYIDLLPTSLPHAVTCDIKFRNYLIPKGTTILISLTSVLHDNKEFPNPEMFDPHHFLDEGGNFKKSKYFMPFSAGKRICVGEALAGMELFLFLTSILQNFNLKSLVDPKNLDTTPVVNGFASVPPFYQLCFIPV
How it was run: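 Luminescent read-out of deoxyluciferin hydroxylation, normalized to 57uM sulphaphenazole (AC100). Reaction: 10nM enzyme, 100uM Luciferin-H (equal to KM), 25mM KPO4, 10 min compound preincubation, then 60 min with NADPH regeneration, both at 37C.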

C[C@H](N)Cc1cnc[nH]1
inactive: outcome [1] | outcome [2] | Potency [3] | Potency [4] | outcome [5]

O=C1NCN(c2ccccc2)C12CCN(C[C@H]1COc3ccccc3O1)CC2
inactive: outcome [1] | outcome [6] | Potency [3] | Potency [4] | outcome [5]

CN1[C@@H]2CC[C@H]1CC(O[C@@H](c1ccccc1)c1ccc(Cl)cc1)C2 (some centres not stated)
inactive: outcome [1] | activation [7] -9.36%
active: Potency [3] 20 nM | Potency [4] 12.6 nM

COc1ccc(-n2nc(C(F)(F)F)cc2-c2ccc(Cl)cc2)cc1
inactive: Potency [8] | outcome [5] | Potency [9] | Potency [10] | Potency [11] | outcome [12] | Potency [13] | Potency [14] | Potency [15] | outcome [16] | outcome [17] | activation [18] -9.62% | outcome [19]

CN1CCN(C(=O)OC2c3nccnc3C(=O)N2c2ccc(Cl)cn2)CC1 (configuration not stated)
inactive: outcome [1]

CCN1C[C@]2(COC(=O)c3ccccc3N3C(=O)C[C@H](C)C3=O)CC[C@H](OC)[C@@]34[C@@H]5C[C@H]6[C@H](OC)[C@H]5[C@](O)(C[C@@H]6OC)[C@@](O)([C@@H](OC)[C@@H]23)[C@@H]14
inactive: Potency [20]

C=C(C)[C@H]1CN[C@H](C(=O)O)[C@@H]1CC(=O)O
inactive: Potency [8] | Potency [4]

COC(=O)CN1CN(c2ccccc2)C2(CCN(Cc3ccc4ccccc4c3)CC2)C1=O
inactive: Potency [20]

CCOC(=O)c1cc2c(cn1)[nH]c1ccccc12
inactive: outcome [2]

S=C=Nc1cccc(C2(N3CCCCC3)CCCCC2)c1
inactive: Potency [20]

N[C@H](C(=O)O)c1cc(=O)[nH]o1
inactive: Potency [20] | outcome [6] | Potency [3] | Potency [4] | outcome [5]

O=C1CC[C@@]2(O)[C@H]3Cc4ccc(O)c5c4[C@@]2(CCN3CC2CC2)[C@@H]1O5
inactive: outcome [6] | Potency [4] | outcome [5]

C=CCN1CC[C@]23c4c5ccc(O)c4O[C@@H]2C(=O)CC[C@]3(O)[C@H]1C5
inactive: outcome [2]

Oc1ccc2c3c1O[C@H]1c4oc5ccccc5c4C[C@]4(O)[C@H](C2)N(CC2CC2)CC[C@@]314
inactive: outcome [6] | outcome [5]

Oc1ccc2c3c1O[C@H]1c4[nH]c5ccccc5c4C[C@]4(O)[C@H](C2)N(CC2CC2)CC[C@@]314
inactive: outcome [1] | outcome [2] | Potency [8] | Potency [4] | outcome [5]

O=C(O)c1ccccc1-c1c2cc(Br)c(=O)cc-2oc2[c]([Hg])c(O)c(Br)cc12
active: Potency [20] 631 nM

C[C@@H](N)Cn1ccc2cc(F)c(Cl)cc21
active: Potency [20] 3980 nM

Cc1c(C(=O)c2ccc3ccccc3c2)c2cccc3c2n1[C@H](CN1CCOCC1)CO3
inactive: Potency [20]

CC(C)n1cnc2c(C(=O)N[C@H]3CN4CCC3CC4)cc(Cl)cc21
active: Potency [20] 398 nM

Fc1ccc(C(OCCN2CCN(C/C=C\c3ccccc3)CC2)c2ccc(F)cc2)cc1
active: Potency [20] 7940 nM

O=C(Cc1ccc(Cl)c(Cl)c1)N1CCCC[C@H]1CN1CCCC1
inactive: outcome [6] | outcome [5]

C[C@H](N)Cc1c[nH]c2ccc(OCc3cccs3)cc12
inactive: Potency [8] | Potency [4] | outcome [5]

CNCCc1c[nH]c2ccccc12
inactive: outcome [1] | activation [7] -14%

C=CCN1C[C@H](C)N([C@H](c2ccc(C(=O)N(CC)CC)cc2)c2cccc(O)c2)C[C@H]1C
active: Potency [20] 3980 nM

CP(=O)(O)CCCN
inactive: Potency [8] | activation [7] 7.54% | Potency [3] | outcome [5] | Potency [9] | Potency [10] | Potency [11] | outcome [12] | Potency [13] | Potency [14] | Potency [15] | outcome [16] | outcome [17] | activation [18] 1.06% | outcome [19]

COc1ccc2[nH]cc(CCN(C)C)c2c1
inactive: outcome [2] | Potency [20] | Potency [8] | outcome [6] | Potency [3] | Potency [4] | outcome [5] | Potency [9] | Potency [10] | Potency [11] | outcome [12] | Potency [13] | Potency [14] | Potency [15] | outcome [16] | outcome [17] | activation [18] 0.688% | outcome [19]

CN1C(=O)CCS(=O)(=O)[C@H]1c1ccc(Cl)cc1
inactive: outcome [1] | Potency [20] | outcome [6] | Potency [3] | Potency [4] | outcome [5]

O=C1C2CCN(CC2)C1(CO)CO
inactive: activity change, negative = inhibition [1] 3.23% [at 7.69 µM]
active: Potency [20] 63.1 nM

CN1CCN(c2ccc3ccccc3n2)CC1
inactive: Potency [8] | outcome [5] | Potency [9] | Potency [10] | Potency [11] | outcome [12] | Potency [13] | Potency [14] | Potency [15] | outcome [16] | outcome [17] | activation [18] 1.56% | outcome [19]
